ChEMBL document CHEMBL3988442, “University of Dundee, Small-Polar-MMV Screening Library” (2021)
Screen size: about 38,000 compounds; about 1,200 (3.2%) showed an effect of 50% or more. The median lay at about -58%. Shown is part of a subset that was picked to be rich in strong results.

Each compound was assayed on Plasmodium falciparum (assay: Calibr Malaria Delayed Death Assay SOP). Conditions: concentration 4.99e-06 (unit not given; other assays of the set use mol/L).
Assay type: functional, organism-based
Set-up: scale not given: in the data most compounds retested in dose-response had high values

Row | Structure (SMILES) | Percent Effect [%]
1 | CCS(=O)(=O)NCc1cccnc1N1CCCC(O)C1 (stereo not given) | -44.06
2 | Cc1ccc(CN2CCc3onc(COc4cccnc4)c3C2)s1.O=C(O)C(F)(F)F.O=C(O)C(F)(F)F | 3.567
3 | CCOC[C@]12COC[C@H]1CN(Cc1cccc(OC)c1)C2.O=C(O)C(F)(F)F | -1.674
4 | Cc1cccc(-n2ncc3c(=O)n(CCN4CCCCC4)cnc32)c1C | -32.3
5 | Cc1cc(NC(=O)Cn2ccc(-c3ccc4c(c3)OCO4)n2)n(C)n1 | -110.5
6 | CN(CCCOc1ccccc1)C(=O)c1csc(-c2nnc[nH]2)n1 | 76.91
7 | O=C(O)C(F)(F)F.O=C(c1cccnc1)N1CCC2(CC1)CC(Oc1ccccc1)CO2 (stereo not given) | -74.94
8 | CC(N)Cc1ccccc1Sc1ccc(O)cc1.CC(N)Cc1ccccc1Sc1ccc(O)cc1.O=C(O)C(=O)O (stereo not given) | 71.69
9 | Cn1nc2c(cc1=O)CN(c1nc3ccccc3s1)CC2 | -163.5
10 | Cc1ccoc1C(=O)N1C[C@@H](OCC2CCOCC2)[C@H]2OCCC[C@H]21 | 0.5559
11 | Cc1ccsc1CN(C)Cn1nccc1-c1cccnc1 | -75.2
12 | CC(C(=O)Nc1ccccc1Sc1ccccc1)S(C)(=O)=O (stereo not given) | -117.7
13 | CN(C)C1CCN(C(=O)c2ccnn2-c2ccc3ccccn23)CC1.O=C(O)C(F)(F)F | -10.05
14 | CN1CCCN(C(=O)c2ccnn2-c2ccc3ccccn23)CC1.O=C(O)C(F)(F)F | 69.35
15 | CC(O)CN1CCc2onc(-c3ccccc3F)c2C1 (stereo not given) | -120.6
16 | Cc1cc(NC(=O)NCCOc2ccc(Cl)cn2)no1 | -49.88
17 | Cc1ccc(C(=O)N(Cc2cccnc2)C[C@@H]2CCC(=O)N2)s1 | -86.25
18 | Clc1ccc(CN2CCC(C3CCN(Cc4cccnc4)CC3)C2)cc1 (stereo not given) | 62.84
19 | O=C(O)C(F)(F)F.O=C(c1ccnnc1)N1C[C@@H]2C[C@@H](c3nc(C4CC4)cs3)O[C@@H]2C1 | -41.35
20 | CC(C)CCN1C2(CCN(C(=O)C3(C)CC3)C2)c2ccccc2S1(=O)=O (stereo not given) | -11.02
21 | CC(=O)NCC(=O)N1CCC(C2CCN(Cc3ccc(Cl)cc3)C2)CC1 (stereo not given) | 1.574
22 | CCSc1ncc(-c2cc(C3CCC3)nc(N)c2C#N)cn1 | -33.43
23 | CN(C)CCN1CCO[C@@H]2CCN(C(=O)c3cccn3C)CC[C@H]21 | -62.97
24 | O=C(CN1CCOCC1)Nc1ncc(Br)cc1Br | -123.1
25 | OC1(CN2CCCC2)CCCN(Cc2c[nH]c(CC3CCCC3)n2)C1 (stereo not given) | 36.89

Row | Structure (SMILES) | Percent Effect [%]
26 | Cc1cc(S(=O)(=O)N2CCCc3ccccc32)sc1C(=O)O | -124.8
27 | CNC(=O)Cn1c(CO)cnc1SCc1ccccc1Cl | -84
28 | CCOC(=O)[C@H]1[C@@H](O)C(=O)N(C)C12CCN(S(=O)(=O)CC)CC2 | -82.82
29 | COCCCN(CCOC)C(=O)Nc1ccccc1Br | -3.396
30 | CCOCC(=O)N1CCC(C2CCN(Cc3ccc(Cl)cc3)C2)CC1 (stereo not given) | -3.864
31 | N#Cc1cnc(NCCCN2C(=O)COc3ccccc32)c(Cl)c1 | -83.56
32 | CC(C)CC(C)NC1CCN(c2ccc(-c3cscn3)cc2)CC1 (stereo not given) | -115.7
33 | Cc1ccc(C(C(=O)NCCN2CCC(CO)CC2)N(C)C)cc1 (stereo not given) | -10.34
34 | CN(C)S(=O)(=O)N1CCCC(c2cccc(Cc3ccccc3F)n2)C1 (stereo not given) | -73.25
35 | COc1ccc(-n2ccc(C(=O)NCCN3CCCC(C)C3)n2)cc1 (stereo not given) | 4.937
36 | COc1ncccc1CN1C[C@@H]2COC[C@]2(COc2cccnc2)C1.O=C(O)C(F)(F)F.O=C(O)C(F)(F)F.O=C(O)C(F)(F)F | -33.52
37 | Cc1cccc(CN(Cc2cccnc2)C2CC(C)(C)NC(C)(C)C2)n1.O=C(O)CC(O)(CC(=O)O)C(=O)O | 40.19
38 | CCOc1ccc(-c2cc(CCN)ccc2OC)cc1 | -62.01
39 | CCC(CNC(=O)c1ccccc1Br)N1CCc2ccccc2C1 (stereo not given) | 39.24
40 | O=C(Cc1ccsc1)N1Cc2nc(CN3CCCCC3)oc2C1.O=C(O)C(F)(F)F | -52.68
41 | Cc1noc(CN(C)CC2CCCN(CCc3ccc(Cl)cc3)C2)n1 (stereo not given) | -81.63
42 | COc1cccc(CN2C[C@@H]3COC[C@]3(COc3cccnc3)C2)c1.O=C(O)C(F)(F)F.O=C(O)C(F)(F)F | 12.68
43 | CCC[C@@H]1CN(C(=O)c2conc2-c2ccccc2)C[C@H]1N(C)C | 50.45
44 | CC(C)OC(=O)N1CCC(c2nnc(Cn3ccnc3)n2C)CC1 | -243.5
45 | Cc1c(C(=O)N2CCOCC2)n(C)c2ccc(Cl)cc12.Cl | -79.72
46 | O=C(c1cccc2cn[nH]c12)N1CCCC1c1noc(C2CC2)n1 (stereo not given) | -53.04
47 | CNS(=O)(=O)CCCN1CCCCCC1c1ccc(C)o1 (stereo not given) | 7.133
48 | O=C(O)C(F)(F)F.O=C(c1ccc(O)cc1)N1C[C@@H]2OCCN(c3ncccn3)[C@@H]2C1 | 6.308
49 | COc1ccccc1CNC(=O)COc1ccc2c(c1)OCC2O (stereo not given) | -166.7
50 | CC(Cn1cccn1)NCc1csc(Cc2ccccc2)n1 (stereo not given) | 5.726

Row | Structure (SMILES) | Percent Effect [%]
51 | Cc1cc(S(=O)(=O)N2C[C@H](C3CC3)[C@@H](N)C2)c(C)s1 | 85.63
52 | Cc1ncnc(N2CCCN(c3nc4ccccc4s3)CC2)c1C | -444.8
53 | O=C(NC1CC1)[C@H]1C[C@@H]2CCN(Cc3ccc4c(c3)OCO4)C[C@@H]2O1.O=C(O)C(F)(F)F | -22.11
54 | CCCS(=O)(=O)NCCc1ncc(C)s1 | -127.4
55 | CCn1cnnc1CNC(=O)N1CCN(c2cccc(C)c2)CC1 | -132.8
56 | CCc1ncc2c(n1)CN(Cc1nnc(CC)o1)CC2 | -50.82
57 | COc1ccc(OC)c(-n2cnnc2CCN)c1 | -39.19
58 | Cc1nn(C)cc1CN1CCCCCC1c1ccccc1Cl (stereo not given) | -108.4
59 | COCC(=O)N1CCO[C@]2(CCC[C@H]2COC)C1 | -73.03
60 | CCc1n[nH]c(C2CN(C(=O)CCCn3cccn3)CCO2)n1 (stereo not given) | -94.04
61 | O=C(CN1C[C@H]2CC[C@@H]1CN(Cc1ccccn1)C2)NCc1cccs1 | 67.17
62 | CNCC(=O)NC1CC(C)(C)Cc2nc(C(C)(C)C)ncc21 (stereo not given) | 3.513
63 | CC[C@H](C)[C@@H](CO)NC(C)Cc1ccccc1F (stereo not given in full) | 48.98
64 | Cc1ccc(CN(Cc2ccccn2)C(=O)[C@H]2CC[C@@H](N)C2)s1 | -62.59
65 | Cc1cc(NCCO)nc(-c2ccccc2O)n1 | -228.5
66 | CCCN1CCN(c2ccc(-c3nc(C)no3)cn2)CC1 | -136.9
67 | CNS(=O)(=O)CCCN1CCCN(Cc2ccccc2)CC1C (stereo not given) | 57.31
68 | COc1ccc(-c2ccnc(N)c2)c(OC)c1 | -94.95
69 | Cc1ccc(NCCNC(=O)c2cc(CC(C)C)n[nH]2)nn1 | -140.2
70 | NCC1Cc2cc(-c3nccc(N4CCC(O)CC4)n3)cc(Cl)c2O1 (stereo not given) | 79.64
71 | CC(C)c1nc(C2CCCN2C(=O)CCn2cncn2)no1 (stereo not given) | -126.6
72 | COCCN1CCN(CCCS(=O)(=O)c2ccccc2)CC1C (stereo not given) | -125.8
73 | O=S(=O)(NC[C@H]1C[C@@H]2CCN1C[C@@H]2CN1CCCC1)c1ccc(Cl)cc1 | 89.33
74 | CN(Cc1cccnc1)CC1CC12CCCC2 (stereo not given) | -51.15
75 | CCC[C@@H]1CN(C(=O)c2ccccc2-c2ncc[nH]2)C[C@H]1N(C)C | -89.87

Row | Structure (SMILES) | Percent Effect [%]
76 | COc1cccc(CCC(=O)Nc2cnc3c(c2)c(C)nn3C)c1OC | -140.4
77 | CC(C)Cc1ncc2c(n1)CN(c1cc(NC3CC3)nc(N)n1)C2 | -26.11
78 | COc1cc(C)sc1C(=O)NCCC(=O)N(C)Cc1ccccc1 | 58.21
79 | Cc1cc(F)ccc1S(=O)(=O)N1CCN(C)c2ccncc21 | 20.68
80 | CC1(C)CC(N(Cc2cccnc2)Cc2cccc(F)c2)CC(C)(C)N1.O=C(O)CC(O)(CC(=O)O)C(=O)O | 75.47
81 | Cc1cc(C(=O)N2CCN(c3nc4c(C)cccc4s3)CC2)no1 | -18.05
82 | O=C(c1ccccc1Cl)N1CC[C@H](O)[C@@H](N2CCOCC2)CC1 | -83.45
83 | CCC(CNC(=O)c1cncc(Br)c1)N1CCc2ccccc2C1 (stereo not given) | 65.67
84 | COCCCNC(=O)c1cc(-c2cnc(N3CCOCC3)nc2)cn1C.O=C(O)C(F)(F)F | -55.95
85 | CC(C)Nc1ccnc(N2Cc3cnc(C(C)(C)C)nc3C2)n1 | 49.86
86 | Fc1cccc(C2(CNC3CCCNC3)CCOCC2)c1 (stereo not given) | -89.15
87 | CCCNc1ncc(-c2cc(C3CC3)nc(N)c2C#N)cn1 | 54.19
88 | COc1cc(F)ccc1N(C)Cc1cccnc1 | -76.29
89 | Cc1cc(C2CCCN2C(=O)NCc2c(C)cc(C)[nH]c2=O)on1 (stereo not given) | -57.59
90 | Cc1cccc(C2CCCCCN2Cc2cn(C)nc2C)c1 (stereo not given) | 32.86
91 | COc1ccccc1CN1C[C@@H]2COC[C@]2(COc2cccnc2)C1.O=C(O)C(F)(F)F.O=C(O)C(F)(F)F | 52.99
92 | CCSc1ncc(-c2cc(C3CC3)nc(N)c2C#N)cn1 | 1.431
93 | Cc1cc2n(n1)CC(CNC1CCN(c3ccccn3)CC1)CN2 (stereo not given) | -51.76
94 | Cc1ccc(S(=O)(=O)N2CCN(C)c3ccncc32)cc1F | 60.6
95 | N#Cc1c(Cl)nsc1NCCCN1C(=O)COc2ccccc21 | 55.67
96 | Cc1cc(NCCN)nc(-c2ccccc2O)n1 | 78.32
97 | O=C(Cn1c(=O)oc2ccccc21)NCC1(O)CCc2ccccc21 (stereo not given) | -139.2
98 | O=C(c1cccnc1O)N(CCO)Cc1cc(Br)ccc1F | -29.02
99 | CNC(C)Cc1ccccc1Sc1ccc(O)cc1.Cl (stereo not given) | 87.88
100 | COc1ccc2nnc(C(=O)NCC3CCCC3)nc2c1 | -78.39
